Sm TGR block: qHTS Assay for the Inhibitors of Schistosoma Mansoni Peroxiredoxins; AID 485364, 2010; Potency, µM (doses to about 114 µM), usual class: inhibitors; Schistosoma mansoni thioredoxin glutathione reductase (TGR), Q962Y6; purified TGR, DTNB reduction, TNB absorbance 405 nm; 3% of 360,000 active; active = well fitted inhibition curve with a large enough effect; inconclusive = small, poorly fitted or top-dose-only effect; inactive = no such curve, though single readings can be large or run the other way; note: nearly all actives have a fitted effect of over 60% in size
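TGR 20 nM + NADPH 100 uM (dispensed conc.), cpd preinc 15 min RT; start with NADPH (500 uM addition) then DTNB (15 mM addition). Kinetic TNB absorbance, 405 nm filter. Four-parameter Hill fit across titration.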
FMDV inh: High Throughput Screening for Foot and Mouth Disease Virus Antivirals | FMDV antiviral cell-based qHTS | Potency, µM (titrated, usually from 57.9 µM), actives largely listed as inhibitors | 1.2% of 410,000 active; calls by dose curve; tested in HEK293T cells; note: read-out not given here; nearly all actives have a fitted effect of over 45% in size
Vaccinia mCherry: qHTS for Stage-Specific Inhibitors of Vaccinia Orthopoxvirus: mCherry Reporter Primary qHTS | 0.63% of 310,000 active | Vaccinia virus mCherry reporter infection, fluorescence | Potency, µM (titrated, usually from 36.5 µM), actives largely listed as inhibitors; calls by dose curve; tested in A549 cells; note: nearly all actives have a fitted effect of over 35% in size
VACV Venus inh: qHTS for Stage-Specific Inhibitors of Vaccinia Orthopoxvirus: Venus Reporter Primary qHTS | 0.46% of 330,000 active | Potency, µM (doses to about 36.5 µM), actives largely listed as inhibitors | Vaccinia virus Venus reporter expression, fluorescence; calls by dose curve; tested in A549 cells; note: nearly all actives have a fitted effect of over 30% in size
Marburg entry inh: qHTS for inhibitors of binding or entry into cells for Marburg Virus; 1.8% of 300,000 active; Marburg virus pseudotyped entry inhibition, cell reporter; AID 540276, 2011; Potency, µM (top dose mostly 37.8 µM), usual class: inhibitors; calls by dose curve; tested in HEK293 cells
LASV entry inh: qHTS for Inhibitors of binding or entry into cells for Lassa Virus; Lassa virus pseudotype entry inhibition, cell reporter; AID 540256, 2011; Potency, µM (titrated, usually from 37.9 µM), hits mostly inhibitors; 1.2% of 300,000 active; calls by dose curve; tested in HEK293 cells; note: nearly all actives have a fitted effect of over 50% in size
Large screens that a line does not name were inactive. In the library only some 5.4% were active in any assay of this set; here they are far more common.

Cc1ccc(C(=O)Nc2ccccc2)cc1S(=O)(=O)Nc1ccccc1	Marburg entry inh inconclusive
Cc1ccc(S(=O)(=O)Cc2ccc(C(=O)N3CCCC3)o2)cc1	Sm TGR block 44.7µM (no result: Marburg entry inh, LASV entry inh)
Cc1cc(NS(=O)(=O)c2ccc(NC(=O)c3ccc(F)cc3)cc2)nc(C)n1	none (no result: Sm TGR block, Vaccinia mCherry, VACV Venus inh, Marburg entry inh, LASV entry inh)
COc1cccc(NC(=O)Cn2c(=O)n(CCCCC(=O)NCc3ccc4c(c3)OCO4)c(=O)c3ccccc32)c1	VACV Venus inh inconclusive, Marburg entry inh inconclusive
COCCN1C(=O)NC(c2ccc(Br)cc2)C(C(C)=O)=C1C (centres undefined)	none (no result: Sm TGR block, FMDV inh, Vaccinia mCherry, VACV Venus inh, LASV entry inh)
COc1cc(C=O)ccc1OCCCOc1ccccc1C(=O)O	FMDV inh 8.9µM, Marburg entry inh inconclusive, LASV entry inh inconclusive (no result: Vaccinia mCherry)
COc1cc2c(cc1O)C(Cc1ccc(O)cc1)[N+](C)([O-])CC2 (centres undefined)	Sm TGR block inconclusive (no result: Marburg entry inh, LASV entry inh)
Cc1ccc2nc(-c3ccc(O)c(O)c3)cn2c1	Sm TGR block inconclusive, FMDV inh 12.6µM, Marburg entry inh inconclusive, LASV entry inh inconclusive
C#CCOCCOCCOCCNc1nc(N2CCN(C(=O)[C@H](CCCCN)n3cc([C@@H](N)CC(C)C)nn3)CC2)nc(N2CCN(C(=O)[C@H](Cc3ccc(O)cc3)n3cc([C@@H](N)CC(C)C)nn3)CC2)n1	none (no result: Marburg entry inh, LASV entry inh)
O=C1CSC(c2ccncc2)N1Cc1ccco1 (centres undefined)	Sm TGR block 22.4µM, Marburg entry inh inconclusive (no result: Vaccinia mCherry, VACV Venus inh)
CCOC(=O)c1ccc(NC(=O)C2Cc3ccccc3CN2S(=O)(=O)c2ccc(Cl)cc2)cc1 (centres undefined)	Marburg entry inh inconclusive, LASV entry inh inconclusive
Cc1ccc(C)c(Cn2c(=O)n(CCCC(=O)NCc3ccc4c(c3)OCO4)c(=O)c3sccc32)c1	Marburg entry inh inconclusive
Cc1ccc(S(=O)(=O)NCC(=O)N(c2ccccc2)C(C(=O)NCc2ccccc2)c2ccco2)cc1 (centres undefined)	VACV Venus inh inconclusive, Marburg entry inh 20µM, LASV entry inh inconclusive
CCOc1cccc2cc(-c3csc(NC(=O)CCC(=O)NCCN4CCCCC4C)n3)c(=O)oc12 (centres undefined)	Vaccinia mCherry 11µM, VACV Venus inh inconclusive, Marburg entry inh inconclusive, LASV entry inh inconclusive
COc1cc(CN(C)CCc2ccccc2)ccc1OCc1ccccc1	Marburg entry inh 18µM (no result: Vaccinia mCherry, VACV Venus inh)
CCOc1ccc(N(C(C)C(=O)NC2CCCCCC2)S(C)(=O)=O)cc1 (centres undefined)	LASV entry inh inconclusive
CCc1ccc(N2CCn3c2nc2c3c(=O)n(CCc3ccccc3)c(=O)n2C)cc1	none (no result: Marburg entry inh)
CC(=O)c1ccc(/C=C/c2nc3ccccc3n2C)o1	Sm TGR block 3.5µM, Marburg entry inh inconclusive, LASV entry inh inconclusive
COCCCNC(=O)c1ccc(CSCc2ccc(C)cc2)o1	Sm TGR block 40µM, Marburg entry inh inconclusive, LASV entry inh inconclusive
O=C(NC1CCCCC1)c1ccc(CSc2nc3cccnc3n2Cc2ccc(F)cc2)cc1	FMDV inh inconclusive (no result: Marburg entry inh)
COc1cc(OC)c(/C=N/NC(=O)c2ccncc2)cc1Br	Marburg entry inh inconclusive
C=CC(=O)N1C/C(=C/c2ccc(F)cc2)C(=O)/C(=C\c2ccc(F)cc2)C1	FMDV inh 8.91µM, Vaccinia mCherry inconclusive, VACV Venus inh 7.94µM, Marburg entry inh inconclusive, LASV entry inh 2.51µM (no result: Sm TGR block)
O=C(Nc1ccc(S(=O)(=O)NCc2ccco2)cc1)c1ccncc1	none
Cc1ccc(NC(=O)CSc2ccc(-c3ccco3)nn2)c(C)c1	Sm TGR block 28.2µM
C#CCOCCOCCOCCNc1nc(N2CCN(C(=O)[C@H]([C@@H](C)CC)n3cc([C@@H](N)Cc4ccc(O)cc4)nn3)CC2)nc(N2CCN(C(=O)[C@H](CCCCN)n3cc([C@@H](N)CC(C)C)nn3)CC2)n1	Sm TGR block 12.6µM (no result: FMDV inh, Vaccinia mCherry, VACV Venus inh, Marburg entry inh, LASV entry inh)
COCC(=O)N1CCC(Oc2ccc(C(=O)N3C[C@@H](C)O[C@@H](C)C3)cc2)CC1	Sm TGR block 39.8µM
CC(C)=CCc1c(O)ccc2c1OC(c1ccc(O)c(O)c1)CC2=O (centres undefined)	Sm TGR block 56µM, FMDV inh inconclusive (no result: Marburg entry inh, LASV entry inh)
COc1cccc(CNC(=O)c2ccc(CN3CC(=O)N4CCCCC4C3=O)cc2)c1 (centres undefined)	none (no result: Marburg entry inh)
CCOc1ccc(NCc2cccn2-c2nnc(N3CCC(C(=O)NCCc4ccc(OC)c(OC)c4)CC3)s2)cc1	FMDV inh 22µM, VACV Venus inh inconclusive, Marburg entry inh inconclusive (no result: LASV entry inh)
COc1ccc(N(CC2CO2)S(=O)(=O)c2ccccc2)cc1 (centres undefined)	Sm TGR block 40µM
Cc1ccccc1-c1n[nH]c(=S)n1/N=C/C=C/c1ccco1	Sm TGR block 14µM (no result: Vaccinia mCherry, VACV Venus inh, Marburg entry inh, LASV entry inh)
CSc1ccc(CCNC(=O)NCc2noc3ccccc23)cc1	none (no result: Marburg entry inh)
CCCN(C(=O)/C=C/c1ccco1)c1c(N)n(Cc2ccccc2)c(=O)[nH]c1=O	Sm TGR block 45µM (no result: Vaccinia mCherry, VACV Venus inh, Marburg entry inh, LASV entry inh)
COc1ccccc1C1CC(c2c(-c3ccccc3)c3cc(Cl)ccc3[nH]c2=O)=NN1S(C)(=O)=O (centres undefined)	FMDV inh inconclusive, Vaccinia mCherry 11µM, VACV Venus inh 11µM, Marburg entry inh inconclusive, LASV entry inh inconclusive
CCOC(=O)c1ccc(NC(=O)CN2C(=O)c3cccnc3Sc3ccccc32)cc1	none (no result: Marburg entry inh)
Fc1ccc(-c2noc3ncnc(N4CCCCC4)c23)cc1	FMDV inh inconclusive, LASV entry inh inconclusive (no result: Marburg entry inh)
CC(C)CN(C(=O)COC(=O)c1ccc(Br)cc1)c1c(N)n(Cc2ccccc2)c(=O)[nH]c1=O	FMDV inh inconclusive, Vaccinia mCherry inconclusive, VACV Venus inh 12.6µM, Marburg entry inh inconclusive, LASV entry inh inconclusive
CC(=O)N1c2ccc(S(=O)(=O)NCC3CCC(C(=O)Nc4cccc(C)n4)CC3)cc2CC1C (centres undefined)	FMDV inh 22µM, Marburg entry inh inconclusive, LASV entry inh inconclusive
COc1cccc(-c2nc3cc4c(cc3cc2CN(C(=O)c2cc(C)nn2C)C2CC2)CCC4)c1OC	FMDV inh inconclusive (no result: Sm TGR block, Marburg entry inh, LASV entry inh)
COc1cc(CNc2ccc(O)cc2)cc(Br)c1OCc1ccccc1	none (no result: Marburg entry inh, LASV entry inh)
COc1ccc(CCNC(=O)c2cc(=O)c3cc(C)c(C)cc3o2)cc1OC	LASV entry inh inconclusive
Cc1cc2cc(CCNC(=O)C(=O)c3c[nH]c4ccccc34)c(=O)[nH]c2cc1C	Marburg entry inh inconclusive, LASV entry inh 13µM
COc1cccc(N2CCN(C3CC(=O)N(c4ccc(C)c(Cl)c4)C3=O)CC2)c1 (centres undefined)	none (no result: Vaccinia mCherry, VACV Venus inh)
CC1=C(C(=O)Nc2ccccc2)C(c2ccco2)C(C#N)=C(SCC(=O)Nc2cccc(C)c2C)N1 (centres undefined)	Marburg entry inh inconclusive (no result: FMDV inh)
COc1cccc(Cn2c(=O)n(-c3ccccc3C)c(=O)c3c2c2cc(C)ccc2n3C)c1	LASV entry inh inconclusive (no result: Marburg entry inh)
COc1ccc(CNC(=O)C2CCN(C(=O)c3csc(Nc4ccc(C)cc4)n3)CC2)cc1	FMDV inh 25µM, Vaccinia mCherry inconclusive, Marburg entry inh inconclusive (no result: LASV entry inh)
COc1ccc(NC(=O)CSC2=C(C#N)C(c3ccco3)C3=C(CCCC3=O)N2)c(OC)c1 (centres undefined)	Sm TGR block inconclusive, Marburg entry inh inconclusive
CCOc1c(Cl)cc(Cl)cc1CNCCSc1nnnn1C	none
CCN(CC)CCN1C(=O)c2ccccc2NC1c1ccc(F)cc1 (centres undefined)	none (no result: Vaccinia mCherry, VACV Venus inh)

Screening data from PubChem.
